The list is not random: actives were taken first. Their share in the collection is about 7.9%.
FMDV inh: blocks foot and mouth disease virus | FMDV antiviral cell-based qHTS | Potency, µM (series often up to 57.9 µM), hits mostly inhibitors | actives 1.2% (n = 410,000) | AID 1159524; calls by dose curve; tested in HEK293T cells; also: read-out not given here; nearly all actives have a fitted effect of over 45% in size
HCV inhibitor: blocks hepatitis C virus; Huh7.5.1 HCVcc-Cre infection, luciferase reporter, 44 h; Potency, µM (top dose mostly 41.8 µM), usual class: inhibitors; actives 3.4% (n = 340,000); AID 651820; active = well fitted inhibition curve with a large enough effect; inconclusive = small, poorly fitted or top-dose-only effect, or another doubt; inactive = no such curve, though single readings can be large or run the other way
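After 44 h co-culture of compound, cells and HCVcc-Cre (~0.5 moi), substrate is added for 15 min at room temperature and luciferase measured over 15 sec. Cells were seeded at 1,000/well and pre-cultured 4 h.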
HCMV antiviral: blocks human cytomegalovirus replication; HFF cells, HCMV-luciferase reporter, 72 h; active compounds read low; actives 4.5% (n = 410,000); activity change, negative = inhibition, % at 57.5 µM; AID 1259415; in the data active = activity change below about -60%; inconclusive = no clear call, values can overlap the other calls; inactive = above about -39%
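Screen run at 2 compound doses on HFFs infected with reporter HCMV, MOI 1 PFU/cell. Luciferase activity from cell lysates at 72 h post infection gave inhibition relative to buffer-only and Salinomycin wells.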
Marburg entry inh: blocks Marburg virus binding to or entry into cells | Marburg virus pseudotyped entry inhibition, cell reporter | Potency, µM (series often up to 37.8 µM), usual class: inhibitors | actives 1.8% (n = 300,000); calls by dose curve; tested in HEK293 cells
LASV entry inh: inhibitors of Lassa virus binding or cell entry; Lassa virus pseudotype entry inhibition, cell reporter; Potency, µM (titrated, usually from 37.9 µM), most hits filed as inhibitors; actives 1.2% (n = 300,000); AID 540256; calls by dose curve; tested in HEK293 cells; also: nearly all actives have a fitted effect of over 50% in size
Hits are given with their value; - = inactive; ? = inconclusive; . = no result shown; + = active, no number; ! = not confirmed by another sample; [ ] = remark or other dose.

SMILES | FMDV inh | HCV inhibitor | HCMV antiviral | Marburg entry inh | LASV entry inh
CC(C)N1C(=O)c2ccccc2N(Cc2ccccc2)S1(=O)=O | - | - | -62 | . | .
Nc1nc2ccccc2n1C(=O)c1ccc(F)cc1 | - | - | - | ? | 7.1µM
CC1(C)Oc2ccc3ccc(=O)oc3c2C[C@H]1O[C@@H]1O[C@H](CO)[C@@H](O)[C@H](O)[C@H]1O | - | - | - | . | .
O=C1CC(c2cccnc2)=NN1c1ccc(Cl)cc1Cl | - | - | -100 | - | -
O=C(c1cc(-c2ccccc2)nn1-c1ccccc1)N1CCN(S(=O)(=O)c2ccc(F)cc2)CC1 | - | ? | -77 | - | -
COC(=O)C1=C(C)NC(=O)/C1=C\c1cccs1 | - | ? | - | - | -
CO/N=C(\c1nonc1N)N1CCN(c2ccc(Cl)cc2[N+](=O)[O-])CC1 | 35µM | ? | - | ? | ?
CNc1cc(-n2nc(C)cc2-c2ccccc2)ncn1 | - | - | - | - | -
O=C(NCCc1csc(-c2ccc(F)cc2)n1)c1ccco1 | - | . | - | . | -
O=C1C(Cl)=C(N2CCCCC2)C(=O)C(Cl)=C1c1cnc(N2CCCCC2)s1 | - | ? | . | ? | 12µM
CC(C)(C)c1ccc(-c2nc3cc(NC(=O)c4cccc(Br)c4)ccc3o2)cc1 | - | . | - | . | -
Cn1cc(C(=O)c2ccc(Cl)cc2Cl)cc1C(=O)N/N=C(\N)COc1ccc(F)cc1 | ? | 10µM | - | ? | ?
CCN(CC(=O)Nc1c(C(=O)OC)[nH]c2ccc(C)cc12)c1ccc2c(c1)OCO2 | - | 8.9µM | - | - | -
CC(=O)N1CCOc2ccc(S(=O)(=O)Nc3ccc(C)cn3)cc21 | - | - | - | . | .
COc1ccc(OC)c(N(C(=O)c2snc(C(N)=O)c2N)C(C(=O)NCc2ccccc2)c2ccc(O)cc2)c1 (stereo not given) | - | ? | - | - | ?
O=C(Cc1ccccc1)NCC(=O)N1CCN(c2ccccc2F)CC1 | - | - | - | ? | -
O=C(CN1C(=O)c2ccccc2S1(=O)=O)NC1CCCCCC1 | - | - | -75 | . | .
CC(=O)Nc1ccc(S(=O)(=O)N(C#N)c2nc(C)cc(C)n2)cc1 | - | - | - | . | .
COC(=O)CSc1nnc(-c2cccc(O)c2)o1 | - | . | -65 | . | -
CN(c1ccccc1)P(=O)(N(C)c1ccccc1)N(C)c1ccccc1 | - | - | -86 | . | .
NC(=S)N1N=C(c2ccccc2)CC1=O | - | - | - | - | -
CCOC(=O)c1c(C)oc2c1c(CN1CCN(C(=O)OCC)CC1)c(O)c1ccccc12 | - | ? | - | - | -
O=C(NCc1ccccc1)c1ccc2c(c1)N(Cc1ccc(F)cc1)CCS2 | - | . | - | ? | ?
Cc1cc(NCc2ccccn2)n2ncc(-c3ccccc3)c2n1 | - | 2.8µM | -66 | ? | ?
COc1cccc(Cc2nc3cccnc3n2C2CCN(Cc3ccc(C)s3)CC2)c1 | - | . | . | . | .
SMILES | FMDV inh | HCV inhibitor | HCMV antiviral | Marburg entry inh | LASV entry inh
Cc1nn2c(NCC(C)C)c3c(nc2c1-c1ccccc1)CCC3 | - | 6.3µM | . | ? | -
CC(C)Oc1ccc(Br)cc1C(=O)N/N=C/c1c[nH]c2ccccc12 | - | 10µM | - | ? | -
Cc1ccc(/C=C2\C(=O)NC(=S)N(c3ccc(F)cc3)C2=O)s1 | ? | ? | - | - | -
CCN1C(=NCC(C)C)N[C@H](c2ccccc2)[C@H](C(=O)OC)[C@H]1C | . | . | . | - | -
CCOC(=O)N1CCN(C(=O)CN(C)S(=O)(=O)c2ccc(F)cc2)CC1 | - | - | - | - | -
Cc1cc(C)c(S(=O)(=O)N2CCN(C(=O)c3cc4ccccc4oc3=O)CC2)c(C)c1 | - | ? | -102 | . | .
c1ccc(CN2CCN(C3CCCSc4ccccc43)CC2)cc1 (stereo not given) | ? | - | - | 16µM | ?
COc1ccc(CC2(CO)CCN(CC3=Cc4cc(Cl)ccc4OC3)CC2)cc1 | ? | 4.5µM | ? | ? | ?
COc1cc(C(=O)Nc2cccc(-c3nc4ncccc4o3)c2C)cc(OC)c1OC | - | ? | -105.9 | - | -
CCCCOC(=O)Nc1ccc(S(=O)(=O)Nc2onc(C)c2C)cc1 | - | - | - | . | .
Cc1nccn1-c1ccc(NC(=O)[C@H]2O[C@@H](n3ccc(N)nc3=O)[C@H](O)[C@@H]2O)cc1 | - | . | - | . | .
O=[N+]([O-])c1cccc(/C=C/c2ccccn2)c1 | - | 13µM | - | . | .
Cc1onc(-c2ccccc2Cl)c1C(=O)Nc1ccccc1C(N)=O | 11µM | - | - | - | -
CC(C)(C)c1ccc(-n2ncc3c2CCCC3NC(=O)c2csnn2)cc1 (stereo not given) | - | - | - | - | -
CCOC(=O)c1c(-c2ccccc2)csc1NC(=O)c1nn(CC)cc1Br | . | ? | - | 10µM | ?
O=C1CC(N2CCN(Cc3ccccc3)CC2)C(=O)N1 (stereo not given) | - | - | - | . | .
Cc1cc(C)n(-c2nc3ccccc3nc2N2CCN(C(=O)c3ccc(F)cc3)CC2)n1 | - | - | -80 | - | ?
CN(C)c1ccnc2sc(C(=O)c3ccc(Br)cc3)c(N)c12 | - | - | - | - | -
Cn1c(/C=C/c2cccc(Br)c2)nc2ccccc2c1=O | - | - | -72 | 10µM | ?
CC1(C)S[C@@H]2[C@H](NC(=O)[C@H](N)c3ccccc3)C(=O)N2[C@H]1C(=O)O | - | -[8.37 µM] | -60! | - | -
Cc1cccc(-c2nnc(SCCC(=O)N3CCOCC3)o2)c1 | - | - | ? | - | ?
Cn1cnnc1Sc1ccc(CN2CCOc3ccc(C4=CCCCC4)cc3C2)o1 | - | . | . | . | .
COc1cc(OC)c2c(=O)c(OC)c(-c3ccc(OC)c(OC)c3)oc2c1 | - | 1.12µM | . | . | .
Cc1noc(/C=C/c2ccccn2)c1[N+](=O)[O-] | - | - | -102 | ? | ?
CCOC(=O)C(C)Oc1cc(C)cc2oc(=O)c3c(c12)CCCC3 (stereo not given) | ? | 10µM | - | ? | ?
SMILES | FMDV inh | HCV inhibitor | HCMV antiviral | Marburg entry inh | LASV entry inh
CC(C)(C)N(Cc1ccccc1)C(=O)c1cc2ccccc2o1 | - | - | - | . | .
Cn1cc(C(=O)c2ccc(Cl)cc2Cl)cc1C(=O)N/N=C(\N)COc1ccc(Cl)cc1Cl | ? | 13µM | ? | ? | ?
CCCc1cc(=O)oc2cc(C)c3c(C(C)(C)C)coc3c12 | ? | . | - | ? | -
O=C1C2CCCCN2C(=O)N1CCCCN1CCN(c2ccc([N+](=O)[O-])cc2)CC1 (stereo not given) | 20µM | ? | - | ? | -
Cc1nn(-c2ccccc2)nc1C(=O)Nc1cccc(C(=O)NC2CC2)c1 | 31.6µM | . | - | . | .
Cc1ccc(CC2C(=O)N(c3cc(C)ccc3C)C(=O)C2C)cc1 (stereo not given) | - | - | - | . | .

Source: PubChem BioAssay
